Shown are actives, neighbours in structure and some others; about 0.98% of the full set was active somewhere.
Keap1 Nrf2 FP = disrupts human Keap1 binding to Nrf2 peptide. Keap1 Kelch-Nrf2 peptide fluorescence polarization, 1536-well. Q14145. inhibition, % at 9.4 µM. 340,000 compounds, 0.15% hits; in the data active = inhibition above about 12%; inconclusive = no clear call, values can overlap the other calls; inactive = below about 7.3%;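 note: human Keap1 Kelch domain with fluorescein labeled Nrf2 9mer peptide probe; higher means more block of Keap1 binding to Nrf2 peptide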
Target sequence (Q14145 whole entry, looked up, the tested form may be a part): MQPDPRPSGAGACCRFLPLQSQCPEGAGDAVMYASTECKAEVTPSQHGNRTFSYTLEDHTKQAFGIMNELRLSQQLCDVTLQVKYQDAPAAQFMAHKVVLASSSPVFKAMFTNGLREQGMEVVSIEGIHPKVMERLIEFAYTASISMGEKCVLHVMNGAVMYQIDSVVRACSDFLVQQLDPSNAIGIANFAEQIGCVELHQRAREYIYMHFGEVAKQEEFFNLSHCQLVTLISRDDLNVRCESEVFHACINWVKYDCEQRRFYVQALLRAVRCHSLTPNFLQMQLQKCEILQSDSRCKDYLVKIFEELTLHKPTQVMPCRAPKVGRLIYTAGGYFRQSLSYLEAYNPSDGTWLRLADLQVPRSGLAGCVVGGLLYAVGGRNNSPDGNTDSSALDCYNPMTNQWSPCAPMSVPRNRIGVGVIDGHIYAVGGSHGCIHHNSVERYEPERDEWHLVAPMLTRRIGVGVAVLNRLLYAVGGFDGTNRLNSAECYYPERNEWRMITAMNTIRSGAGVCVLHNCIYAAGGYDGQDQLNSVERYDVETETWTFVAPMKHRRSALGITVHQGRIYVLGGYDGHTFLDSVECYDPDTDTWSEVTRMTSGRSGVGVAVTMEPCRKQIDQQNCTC
Cardiac RTF inh = cardiac RTF calcium desensitization; P19429+P45379; IANBD-labeled cardiac RTF, Ca2+ fluorescence; inhibition, % at 7.15 µM; 340,000 compounds, 0.12% hits; AID 493244;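 active = inhibition above the mean inhibition of all tested compounds plus 3 SD, cut at about 17% in these data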;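 note: assay run at fixed EC70 calcium of 1.6 mM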
C-LANA FP = KSHV C-LANA DNA binding inhibition; MBP-C-LANA/FAM-LBS DNA binding, fluorescence polarization; inhibition, % at 9 µM; 340,000 compounds, 0.078% hits; AID 504423;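 active = highest replicate inhibition at or above 60% at 9 µM, even if other replicates fall short; inactive = all replicates below 60% inhibition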
cardiac RTF act = increases calcium sensitivity of human cardiac regulated thin filaments; P19429+P45379; IANBD-labeled TnC RTF fluorescence at EC20 calcium; 0% EC20 calcium, 100% full calcium; activation, % at 7.2 µM; 340,000 compounds, 0.24% hits; AID 493008;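 active = activation above the mean over all tested compounds plus 3 SD, cut at about 30% in these data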;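 note: rise in fluorescence read as greater calcium sensitivity of cardiac thin filaments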
LANA-H2B inh = blocks KSHV LANA binding to histone H2A/H2B; Q9QR71; cell-free LANA-H2A/H2B peptide, fluorescence polarization; inhibition, % (concentration not given with the values); 320,000 compounds, 0.6% hits; in the data active = inhibition mostly above about 10%, no sharp cut-off; inactive = mostly below about 6.7%
Large screens that a line does not name were inactive.

COCCCNC(=O)c1ccccc1Oc1ccccc1	none
Cc1ccc(S(=O)(=O)NNC(=O)CCCCC(=O)NNS(=O)(=O)c2ccc(C)cc2)cc1	LANA-H2B inh 7.7
CC1(C)CNC(=O)c2sc(NC(=O)c3ccccc3)nc2C1	LANA-H2B inh 18
Cc1nc2sccn2c(=O)c1S(=O)(=O)NCC(C)c1ccccc1 (configuration not stated)	none
COc1ccc(CNC(=O)c2cncc(Br)c2)cc1	none
COc1ccccc1N=C1NC(=O)/C(=C/c2ccc(N(C)C)cc2)S1	cardiac RTF act 48
CC(C)(C)NC(=O)CCN(/N=C/c1ccccc1F)C1=NS(=O)(=O)c2ccccc21	none
CCCCCCN1C=CC=C/C1=C/C=C(C#N)C#N	LANA-H2B inh 10
Cn1c(SCC(=O)NCc2ccc(F)cc2)nc2c([nH]c3ccccc32)c1=O	none (no result: Keap1 Nrf2 FP, Cardiac RTF inh, C-LANA FP, cardiac RTF act)
O=C(O)CP(=O)(O)O	LANA-H2B inh 7.2
Cc1ccc(-n2nc(C)c3onc(C)c3c2=O)cc1	LANA-H2B inh 28
O=S(=O)(NC(=S)NC1CCCCC1)c1ccccc1	LANA-H2B inh 10.3
CC1CCC2(CC1)NC(=O)N(CC(=O)Nc1ccc(F)cc1)C2=O (configuration not stated)	LANA-H2B inh 37.8
CC[n+]1ccccc1/C=C/c1ccc(N(C)C)cc1	none (no result: LANA-H2B inh)
O=C(C[n+]1ccccc1)Nc1ccccc1[N+](=O)[O-]	LANA-H2B inh 111
CCC1(c2ccc(C)cc2)NC(=O)N(C(C)C(=O)Nc2ccc(N3CCOCC3)cc2)C1=O (configuration not stated)	none
O=[N+]([O-])c1ccc(Cl)c(NC2=NCCCCC2)c1	none
CCN1C(=O)/C(=C2\SC(N3CCOCC3)=NC2=O)c2ccccc21	none (no result: LANA-H2B inh)
O=C(N/N=C/c1ccccc1OCc1ccccc1)c1cccs1	none
O=[N+]([O-])c1ccc(Nc2ccccc2F)nc1	none
C=CCC[C@@H](Cc1ccc(F)cc1)C(=O)OCCNC(=O)[C@@H](CC=C)CC(=O)N[C@@H](CO)Cc1ccccc1	LANA-H2B inh 25.7
CC1(C)CC(=O)c2sc(NC(=O)c3ccccc3)nc2C1	none (no result: Keap1 Nrf2 FP, Cardiac RTF inh, C-LANA FP, cardiac RTF act)
COc1ccc(-c2nn(CCC(=O)O)cc2/C=N/NC(N)=S)cc1	LANA-H2B inh 19
CN(C)c1ccc(/C=C/c2cc[n+]([O-])cc2)cc1	none (no result: Keap1 Nrf2 FP, Cardiac RTF inh, C-LANA FP, cardiac RTF act)
Cn1c(Cn2c(=O)sc3ccccc32)nnc1SCC(=O)NC1CCCC1	LANA-H2B inh 17
CCCN1C(=O)/C(=C\C=C2\N(CC)c3ccccc3C2(C)C)SC1=S	cardiac RTF act 90 (no result: LANA-H2B inh)
O=C(/C=C/c1c(F)cccc1Cl)c1ccc(O)cc1	none
CCCc1ccc(S(=O)(=O)N/N=C\c2ccc3c(c2)OCO3)cc1	none
O=C1S/C(=C/c2ccc(N3CCOCC3)o2)C(=O)N1Cc1c(F)cccc1Cl	cardiac RTF act 144.9
CCCC(C)C(=O)Nc1ccncc1 (configuration not stated)	none
COC(=O)c1ccc(NC(=O)CSc2nc3cccnc3n2C)cc1	none
COc1ccc(C(=O)c2ccc(CC#N)s2)cc1	none
Cc1ccc(N2CC(NC(=O)C(=O)c3c(C)[nH]c4ccccc34)CC2=O)cc1C (configuration not stated)	none
COCCN1C(=O)/C(=C/c2ccc(N3CCCC3)cc2C)SC1=S	cardiac RTF act 69
Nc1ccc(O)c(C(=O)O)c1	none (no result: Keap1 Nrf2 FP, Cardiac RTF inh, C-LANA FP, cardiac RTF act)
NS(=O)(=O)c1cccc(NC(=O)COc2ncnc3c2cnn3-c2ccccc2)c1	LANA-H2B inh 130.7
CCCCCCn1nc(C(=O)N(CCOC)c2c(N)n(CCCC)c(=O)[nH]c2=O)c2ccccc2c1=O	LANA-H2B inh 17.5
CC(CC(=O)N1CCN(c2cccc(Cl)c2)CC1)S(=O)(=O)c1ccc2c(c1)NC(=O)CO2 (configuration not stated)	none
Cc1cc(-n2cnnn2)cc(C)c1S(=O)(=O)N(C)c1ccccc1	none
C#CCOCCOCCOCCNc1nc(N2CCN(C(=O)[C@H](CCC(=O)O)n3cc([C@@H](N)CC(N)=O)nn3)CC2)nc(N2CCN(C(=O)[C@H](CCC(=O)O)n3cc([C@@H](N)CC(N)=O)nn3)CC2)n1	LANA-H2B inh 156
CCOC(=O)N1CCN(Cc2ccccc2F)CC1	none
O=C(C[n+]1ccccc1)N/N=C/c1ccccc1C(F)(F)F	none
CCc1c(N)nc(N)nc1Nc1ccccc1Cl	none (no result: LANA-H2B inh)
COc1cc(/C=C/C(=O)N2CCN(C(=O)/C=C/c3cc(OC)c(OC)c(OC)c3)CC2)cc(OC)c1OC	none
Cc1cc(=O)oc(C)c1C(=O)Nc1ccc2ncccc2c1	cardiac RTF act 74
CCCCN1C(=O)N(C)C2NC(=S)NC21 (configuration not stated)	none (no result: Cardiac RTF inh, cardiac RTF act)
Cc1c(N)cccc1[N+](=O)[O-]	none
O=C1[C@H]2[C@@H](c3ccc(F)cc3)N3C(=O)N(c4ccc(Br)cc4)C(=O)[C@@]3(Cc3ccccc3)[C@H]2C(=O)N1C1CCCCC1	none
Cc1ccc(CNS(=O)(=O)c2ccc3c(c2)n(C)c(=O)n3C)cc1	none
COc1ccc(C2C(C(=O)N3CCCC3)c3cc(OC)c(OC)cc3C(=O)N2C)cc1OC (configuration not stated)	none
O=C1Nc2ccccc2/C1=C/c1cnc(-c2ccccc2)[nH]1	cardiac RTF act 36
O=C(Nc1nccs1)c1ncc(Cl)c(Cl)c1Cl	none
CN(C)c1cc[n+](CC(=O)Nc2ccc(OC(F)F)cc2)cc1	none
CCSC1=NSC2=NC(=O)/C(=C\c3coc4ccccc4c3=O)C(=N)N12	cardiac RTF act 555
CCOc1ccccc1OCCCC(=O)Nc1cccc(-n2cnnn2)c1C	none
O=S(=O)(NC1CCCCCC1)c1cccc2cccnc12	LANA-H2B inh 182
CNC(=O)/C(C#N)=C/c1cn(CC(=O)OC)c2ccccc12	none
COc1cc([N+](=O)[O-])ccc1N/C=C/C(=O)c1cccs1	cardiac RTF act 287
COc1ccc(OC)c(/C=C2\N=C(c3ccccc3)OC2=O)c1	LANA-H2B inh 42
N=c1oc2c3c4c(cc2cc1C(=O)Nc1ccccc1)CCCN4CCC3	cardiac RTF act active
CCC(C)[C@H](NC(=O)N1CCC(C)CC1)C(=O)OC (some centres not stated)	cardiac RTF act 44
CC1=C/C(=C\c2ccc(Br)o2)C(=O)O1	none
